The source of these data is PubChem BioAssay (NCATS).

Test [1] is described as follows: qHTS of pediatric cancer cell lines to identify multiple opportunities for drug repurposing: Primary screen for U-2 OS cells (AID 1347096). Further: nearly all actives have a fitted effect of over 50% in size. Further: potency means the concentration at half of the fitted maximal effect. The method, boiled down:
(§1)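 Viability after 48 h compound treatment at 37C, 500-1,000 cells/well, read as ATP luminescence with CellTiter-Glo. Primary screens used 11-point (MIPE, 0.78 nM-46 µM) or 8-point (NPC, 0.59 nM-46 µM) final concentrations; follow-up screens used 11-point dilutions.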

A short description of test [2]: qHTS of pediatric cancer cell lines to identify multiple opportunities for drug repurposing: Primary screen for Saos-2 cells (AID 1347097). Further: nearly all actives have a fitted effect of over 40% in size. Further: potency means the concentration at half of the fitted maximal effect. The method, boiled down:
(§2)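 Primary screen of approved and investigational compounds on cells in growth media at 37 degrees C, 5% CO2. MIPE set at 11-point and NPC set at 8-point dilutions; viability scored by ATP-based luminescence at 48 hours.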

The nature of test [3]: qHTS of pediatric cancer cell lines to identify multiple opportunities for drug repurposing: Primary screen for LAN-5 cells (AID 1347100). Further: potency means the concentration at half of the fitted maximal effect. The procedure, abridged: as §1
A short description of test [4]: qHTS of pediatric cancer cell lines to identify multiple opportunities for drug repurposing: Primary screen for BT-12 cells (AID 1347101). Further: nearly all actives have a fitted effect of over 25% in size. Further: potency means the concentration at half of the fitted maximal effect. The method, boiled down: (§3)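 Cells (500-1,000/well) rested 5 h, then received compounds for 48 h; metabolically active cells were measured by CellTiter-Glo luminescence. Final concentrations spanned up to 46 µM (MIPE, 11-point) or 0.59 nM-46 µM (NPC, 8-point) in primary screens, 11-point in follow-ups.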

A short description of test [5]: qHTS of pediatric cancer cell lines to identify multiple opportunities for drug repurposing: Primary screen for Rh18 cells (AID 1347102). Further: nearly all actives have a fitted effect of over 65% in size. Further: potency means the concentration at half of the fitted maximal effect. The method, boiled down: as §1
Test [6] can be described thus: qHTS of pediatric cancer cell lines to identify multiple opportunities for drug repurposing: Primary screen for OHS-50 cells (AID 1347103). Further: nearly all actives have a fitted effect of over 40% in size. Further: potency means the concentration at half of the fitted maximal effect. The method, boiled down: as §3
A short description of test [7]: qHTS of pediatric cancer cell lines to identify multiple opportunities for drug repurposing: Primary screen for RD cells (AID 1347104). Further: nearly all actives have a fitted effect of over 55% in size. Further: potency means the concentration at half of the fitted maximal effect. The method, boiled down: as §2
Test [8] in a line: qHTS of pediatric cancer cell lines to identify multiple opportunities for drug repurposing: Primary screen for MG 63 (6-TG R) cells (AID 1347105). Further: nearly all actives have a fitted effect of over 50% in size. Further: potency means the concentration at half of the fitted maximal effect. The procedure, abridged: as §2
Test [9] in a line: qHTS of pediatric cancer cell lines to identify multiple opportunities for drug repurposing: Primary screen for control Hh wild type fibroblast cells (AID 1347106). Further: nearly all actives have a fitted effect of over 55% in size. Further: potency means the concentration at half of the fitted maximal effect. The procedure, abridged:
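Cells (500-1,000/well) in growth media were settled 5 h at 37 degrees C, then given compounds for 48 h. Viability was read as CellTiter-Glo luminescence. Primary runs used MIPE at 11 points (0.78 nM-46 µM) and NPC at 8 points (0.59 nM-46 µM); follow-ups used 11 points.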

Test [10] in a line: qHTS of pediatric cancer cell lines to identify multiple opportunities for drug repurposing: Primary screen for Rh30 cells (AID 1347107). Further: nearly all actives have a fitted effect of over 75% in size. Further: potency means the concentration at half of the fitted maximal effect. The procedure, abridged: as §1
A short description of test [11]: qHTS of pediatric cancer cell lines to identify multiple opportunities for drug repurposing: Primary screen for SK-N-SH cells (AID 1347098). Further: nearly all actives have a fitted effect of over 65% in size. Further: potency means the concentration at half of the fitted maximal effect. The procedure, abridged:
as §3

Test [12] can be described thus: qHTS of pediatric cancer cell lines to identify multiple opportunities for drug repurposing: Primary screen for Rh41 cells (AID 1347108). Further: nearly all actives have a fitted effect of over 70% in size. Further: potency means the concentration at half of the fitted maximal effect. The procedure, abridged: as §2
A short description of test [13]: qHTS of pediatric cancer cell lines to identify multiple opportunities for drug repurposing: Confirmatory screen for NB1643 cells (AID 1347109). Further: nearly all actives have a fitted effect of over 45% in size. The procedure, abridged: as §1
A short description of test [14]: qHTS of pediatric cancer cell lines to identify multiple opportunities for drug repurposing: Confirmatory screen for SK-N-MC cells (AID 1347111).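 Further: cells exposed to compound for 48 h before the readout; nearly all actives have a fitted effect of over 70% in size.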 Further: potency means the concentration at half of the fitted maximal effect. The procedure, abridged: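 SK-N-MC cells at 500-1,000 cells/well in growth media were pre-incubated 5 h, then exposed to compounds at 11-point dilutions for 48 h at 37 degrees C, 5% CO2. Viability was read as CellTiter-Glo luminescence.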

Test [15] is described as follows: qHTS of pediatric cancer cell lines to identify multiple opportunities for drug repurposing: Confirmatory screen for DAOY cells (AID 1347114). Further: nearly all actives have a fitted effect of over 65% in size. The method, boiled down: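 Viability measured as metabolically active cells via CellTiter-Glo luminescence following 48 hours of compound exposure, 11-point dilutions in confirmatory testing. 500-1,000 cells/well plated 5 hours before dosing; controls were DMSO and 2.3 µM bortezomib.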

Test [16] in a line: qHTS of pediatric cancer cell lines to identify multiple opportunities for drug repurposing: Confirmatory screen for NB-EBc1 cells (AID 1347115). Further: nearly all actives have a fitted effect of over 45% in size. Further: potency means the concentration at half of the fitted maximal effect. The method, boiled down:
as §1

Test [17] in a line: qHTS of pediatric cancer cell lines to identify multiple opportunities for drug repurposing: Primary screen for NB1643 cells (AID 1347099). Further: nearly all actives have a fitted effect of over 50% in size. Further: potency means the concentration at half of the fitted maximal effect. The method, boiled down:
as §2

A short description of test [18]: qHTS of pediatric cancer cell lines to identify multiple opportunities for drug repurposing: Confirmatory screen for BT-12 cells (AID 1347112). Further: nearly all actives have a fitted effect of over 55% in size. Further: potency means the concentration at half of the fitted maximal effect. The procedure, abridged:
as §1

Test [19] is described as follows: qHTS of pediatric cancer cell lines to identify multiple opportunities for drug repurposing: Confirmatory screen for LAN-5 cells (AID 1347113). Further: nearly all actives have a fitted effect of over 65% in size. Further: potency means the concentration at half of the fitted maximal effect. The procedure, abridged: as §1
Test [20] can be described thus: qHTS of pediatric cancer cell lines to identify multiple opportunities for drug repurposing: Confirmatory screen for A673 cells (AID 1347110). The procedure, abridged:
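Cells plated at 500-1,000/well were treated five hours later with multi-point dilutions up to 46 µM final. After two days, CellTiter-Glo was added and luminescence read.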

Molecules are shown by their SMILES. “And” between values parts separate entries of the source, which are not always exact repeats. Identical values can stand only once. Results filed as inconclusive are left out. The source made the active and inactive calls. The call rests on the fitted dose curve; in most records, active means well fitted curve in the direction sought with a large enough effect; inconclusive means small, poorly fitted or top-dose-only effect, or another doubt; inactive means no such curve, though single readings can be large; an effect the other way counts as inactive or inconclusive.

As for `O=C(O)C1CCCN(CCC=C(c2ccccc2)c2ccccc2)C1` (stereo unspecified), the Potency result in test [1], in test [2], in test [3], in test [4], in test [5] and in [6] was “inactive” each time. In addition, the Potency result in test [7], in [8], in [9] and in test [10] was “inactive” in each case.
As to `Cn1c(=O)c2c(ncn2CC(O)CO)n(C)c1=O` (stereo unspecified), the Potency result in test [1], in test [2], in test [11], in test [3], in [4] and in test [5] was “inactive” throughout. Besides, the Potency result in test [7], in test [8], in [9], in [10] and in [12] was “inactive” throughout.
Regarding `CC(C(=O)O)c1ccc2c(c1)CC(=O)c1ccccc1S2` (stereo unspecified), the Potency entry in test [1], in test [2], in [3], in [5], in test [8] and in [9] was “inactive” throughout. Also, the Potency result in test [10], in test [13], in [14], in [15] and in test [16] was “inactive” each time.
As for `CNC1CCCN(c2c(F)cc3c(=O)c(C(=O)O)cn(C4CC4)c3c2OC)C1` (stereo unspecified), the Potency entry in test [1], in test [2], in test [3], in test [4], in test [5] and in test [6] was “inactive” in each case. The Potency result in test [7], in [8], in test [9] and in test [10] was “inactive” each time.
With `COc1cnc(NS(=O)(=O)c2ccc(N)cc2)nc1`, the Potency entry in [1], in test [2], in test [4], in [5], in test [8] and in test [9] was “inactive” each time. Further, in test [10], the Potency entry is “inactive”.
As for `O=C(N[C@H](CO)[C@H](O)c1ccc([N+](=O)[O-])cc1)C(Cl)Cl`, the Potency entry in test [1], in [2], in test [17], in test [3], in test [4] and in [5] was “inactive” throughout. For the same compound, the Potency result in [6], in test [7], in test [8], in [9], in test [10] and in [12] was “inactive” each time.
`CC(C)C[C@H](NC(=O)[C@H](CCc1ccccc1)NC(=O)CN1CCOCC1)C(=O)N[C@@H](Cc1ccccc1)C(=O)N[C@@H](CC(C)C)C(=O)[C@@]1(C)CO1`: the Potency is 1.06 µM (active) and 1.48 µM (active) in [1]; 42.2 nM (active) and 93.5 nM (active) in test [2]; 42.2 nM (active) and 52.6 nM (active) in test [17]; 668 nM (active) and 132 nM (active) in test [3]; 87.1 nM (active) and 137 nM (active) in test [4]; 106 nM (active) and 264 nM (active) in [5]. For the same compound, the Potency in test [7] is 23.7 nM (active) and 41.8 nM (active); in [8] it was 42.2 nM (active) and 59 nM (active); in [9], 335 nM (active) and 264 nM (active); in test [10], 59.6 nM (active) and 296 nM (active); in test [12] it was 23.7 nM (active) and 46.9 nM (active); in test [14] it was 0.0083 µM (active). The Potency in test [18] is 0.165 µM (active); in test [19], 0.0329 µM (active); in test [16], 0.329 µM (active).
Regarding `O=c1cc(O)c(Cl)c[nH]1`, the Potency entry in test [1], in [2], in [11], in [3], in [4] and in [5] was “inactive” in each case. Further, the Potency result in test [6], in test [8], in [9] and in test [10] was “inactive” in each case.
For the compound `NC(N)=NC(N)=NCCc1ccccc1`, the Potency result in [1], in [2], in test [11], in test [3], in test [5] and in test [8] was “inactive” each time. For the same compound, the Potency entry in test [9] and in [10] was “inactive” in each case. In addition, the Potency in test [4] is 19.3 µM (active); in test [6], 11 µM (active) and 3.85 µM (active).
Regarding `CCCCCCNC(=O)n1cc(F)c(=O)[nH]c1=O`, the Potency result in [1], in [2], in [5], in [6], in [8] and in test [9] was “inactive” in each case. For the same compound, the Potency result in test [10] and in test [12] was “inactive” throughout. Besides, in test [3], the Potency is 7.5 µM (active) and 9.35 µM (active).
Consider `CCCCOc1ccc(CC(=O)NO)cc1`, for which the Potency in test [1] is 26.6 µM (active); in test [2], 23.5 µM (active); in test [11], 19.2 µM (active); in [3], 23.5 µM (active); in test [7] it was 15 µM (active) and 26.4 µM (active). Further, the Potency entry in [4], in test [8], in test [9], in test [10], in test [13] and in [14] was “inactive” throughout. In addition, the Potency entry in test [18], in test [19], in [15] and in [16] was “inactive” throughout.
For the compound `S=P(N1CC1)(N1CC1)N1CC1`, the Potency in test [20] is 0.928 µM (active).
